# Bioassay records as filed in PubChem.
# ROC1-CUL1 inh = inhibitors of human ROC1-CUL1 ubiquitin ligase activity. E3 ubiquitin-protein ligase RBX1 (Homo sapiens) + Cullin-1 (Homo sapiens), P62877+Q13616. in vitro K48 di-Ub FRET, acceptor:donor ratio, 45 min. inhibition, % at 10 µM. 140,000 tested, 0.6% active; in the data active = inhibition above about 25%
# Target sequence (P62877 whole entry, looked up): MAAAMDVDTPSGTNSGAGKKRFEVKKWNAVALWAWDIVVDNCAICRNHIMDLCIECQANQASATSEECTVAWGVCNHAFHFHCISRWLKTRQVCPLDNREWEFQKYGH
# Target sequence (Q13616 whole entry, looked up): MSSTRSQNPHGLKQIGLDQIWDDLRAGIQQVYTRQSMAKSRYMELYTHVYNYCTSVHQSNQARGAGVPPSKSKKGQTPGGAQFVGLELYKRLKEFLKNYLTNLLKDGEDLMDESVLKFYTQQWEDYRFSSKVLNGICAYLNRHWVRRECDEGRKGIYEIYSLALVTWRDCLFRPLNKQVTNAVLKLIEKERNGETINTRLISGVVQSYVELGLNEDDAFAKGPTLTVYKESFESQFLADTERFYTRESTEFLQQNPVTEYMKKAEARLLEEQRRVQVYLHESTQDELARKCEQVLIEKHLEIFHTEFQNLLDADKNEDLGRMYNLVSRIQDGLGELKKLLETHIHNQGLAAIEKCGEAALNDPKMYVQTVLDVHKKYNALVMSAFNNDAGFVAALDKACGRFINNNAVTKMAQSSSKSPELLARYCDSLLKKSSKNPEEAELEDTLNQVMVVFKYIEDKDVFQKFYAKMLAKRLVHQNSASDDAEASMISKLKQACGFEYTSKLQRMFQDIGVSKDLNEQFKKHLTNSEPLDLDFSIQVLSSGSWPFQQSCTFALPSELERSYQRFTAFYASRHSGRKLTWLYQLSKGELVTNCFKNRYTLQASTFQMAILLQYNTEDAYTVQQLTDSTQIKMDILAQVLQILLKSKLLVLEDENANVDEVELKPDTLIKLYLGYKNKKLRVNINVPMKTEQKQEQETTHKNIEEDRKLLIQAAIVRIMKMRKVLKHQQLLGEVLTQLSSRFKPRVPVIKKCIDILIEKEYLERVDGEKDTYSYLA
# * = called active by the depositor. This is one part of a sample in which hits are shown more often than they occur.
SMILES,ROC1-CUL1 inh
O=C(Nc1nc[n+](CC(COC(=O)c2ccc(F)cc2)OC(=O)c2ccc(F)cc2)c2nc[nH]c12)c1ccc(F)cc1 (configuration not stated),0
Cc1ccc2c(c1)-c1c(c(C(=O)N3CCN(c4cc(C)ccc4C)CC3)nn1C)CS2,44*
O=C(O)c1nn(-c2ccccc2)c(-c2ccccc2)c1C(=O)c1ccccc1,-5
C=CCn1nnc(NC(=O)C(C)(C)C)n1,7
Nc1nc(CN2CCN(c3ccccc3F)CC2)nc(N2CCOCC2)n1,-5
CCCOc1ccc(C2CC(=O)NC3=C2C(=O)CCC3)cc1 (configuration not stated),-2
COc1ccccc1OCCn1cc(C(=O)c2cccs2)c2ccccc21,-4
CCOc1ccc(-c2c(C)nn3c(C)c(C(=O)NCc4cccc(OC)c4)cnc23)cc1OCC,-8
COC(=O)c1cc(-c2ccc(/C=C3/C(=O)NN(c4ccc(C)cc4)C3=O)o2)ccc1Cl,13
CC(C)N1C(=O)C(C=Nc2cc(Cl)c(Cl)cc2Cl)C(=O)N(Cc2ccco2)C1=O (configuration not stated),4
Cc1ccc(/C=C2\C(=O)NN(c3ccc(I)cc3)C2=O)cc1,63*
CS(=O)(=O)Oc1ccc2c(-c3ccccc3C(=O)O)c3ccc(=O)c(I)c-3oc2c1I,117*
CCN1C(=O)C(CC(=O)Nc2ccccc2)SC1=Nc1ccc(S(N)(=O)=O)cc1 (configuration not stated),0
CN1CCCC2(CCN(Cc3cnn(-c4ccc(Cl)cc4)c3)C2)C1=O (configuration not stated),10
COc1cc(CC2=NC(=O)N(CC(=O)Nc3cccc(C)c3)C2=O)cc(Cl)c1O,4
COC(=O)c1cc(C)nc2c1c(=O)nc(SCc1cc(C)ccc1C)n2C1CC1,-10
O=C(CCS(=O)(=O)c1cc(Br)cc2c1N(C(=O)C1CC1)CC2)NCc1ccc(Cl)cc1,-8
Cc1nc(SCC(=O)Nc2ccc3ccccc3c2)c2c3c(sc2n1)CCCC3,0
CN1C(=O)C(C(=O)/C=C/c2ccccc2)C(=O)N(C)C1=O,0
O=C1Oc2ccccc2C(=O)C1C(=O)c1ccccc1 (configuration not stated),-2
O=C1COc2ccc(C(=O)NCc3ccco3)cc2N1,4
OC1c2ccccc2CSc2sccc21 (configuration not stated),49*
COc1cc(/C=C2/C(=O)N(c3ccc(S(=O)(=O)O)cc3)N=C2C)ccc1OC(=O)c1cccs1,56*
CCCS(=O)(=O)N1CCC(C(=O)Nc2ccc(Br)cc2)CC1,1
O=S(=O)(N1CCCCC1)N1CCN(c2cc(Cl)ccc2Cl)CC1,3
SMILES,ROC1-CUL1 inh
O=S(Cc1ccccc1Cl)c1nc(Cl)ns1 (configuration not stated),30*
COc1cc(/C=C2/C(=O)N(c3ccc(Cl)c(Cl)c3)N=C2C)cc(OC)c1OC,-3
CCN(CC)C(=O)c1c(NC(=O)c2cccs2)sc2c1CCC(C(C)(C)C)C2 (configuration not stated),8
Cc1ncc(CN2CCCC2C(=O)Nc2cccc(-c3ccc(F)cc3)c2)n1C (configuration not stated),-4
COc1cccc(-c2ccccc2NC(=O)C2CCN(CC(C)C)CC2)c1,8
COC(=O)c1ccc([C@@H]2Nc3c(OC)ccc(C)c3[C@@H]3C=CC[C@@H]32)cc1,4
C#CCSc1nc2c(c(=O)n1Cc1ccccc1)C1(CCCCC1)Cc1ccccc1-2,-7
CC(C)(C)c1ccc([N+](=O)[O-])c(N)c1,-6
CC(C)c1nn2c(N)c(C=C3C=C(Br)C=CC3=O)c(=O)nc2s1,2
CCOC(=O)N1CCC(NC(=O)c2cnn(-c3ccccc3)c2C2CCN(C(=O)OC(C)(C)C)CC2)CC1,1
COc1ccc(NC(=O)CCCN2C(=O)C(c3ccccc3)Oc3cccnc32)c(OC)c1 (configuration not stated),0
CCOc1ccccc1NC(=O)CN1C(=O)CC(c2ccco2)Sc2ccccc21 (configuration not stated),6
CCOc1cc(/C=C2\SC(=S)N(c3ccccc3)C2=O)ccc1OCc1ccc(Cl)cc1Cl,-8
OCCNc1cc2nccnc2cc1F,-6
O=C(Nc1ccc2c(c1)OCCO2)c1ccc(CNS(=O)(=O)c2cccc(C(F)(F)F)c2)cc1,-2
O=C(N/N=C/c1cn[nH]c1-c1ccc(F)cc1)C1CC1,0
CCOc1ccc2nc(N)sc2c1,-3
CN(CC1CCN(CCc2cccc(F)c2)CC1)C(=O)CCn1cncn1,3
COc1ccc2c(=O)c(=O)c2c1,72*
CCOC(=O)C1=C(C)N=c2s/c(=C\c3ccc4c(c3)OCO4)c(=O)n2C1c1ccc(OC)cc1 (configuration not stated),10
Oc1ccc(-c2cnc3ccccc3n2)cc1,3
O=C(Nc1ccc2scnc2c1)c1ccc(C2CCCN2)s1 (configuration not stated),99*
CC1=NN(c2ccccc2)C(=O)/C1=C/c1ccc(-c2ccc(C)c(C(=O)O)c2)o1,3
CC(=O)NS(=O)(=O)c1ccc(-c2ccc(/C=C3/C(=O)NN(c4cccc(C)c4)C3=O)o2)cc1,8
N=C1/C(=C/c2ccc(-c3ccccc3)o2)C(=O)N=C2SC(C(F)(F)F)=NN12,60*
SMILES,ROC1-CUL1 inh
O=C1C=CC(Br)=CC(C(=O)/C=C/c2ccc(F)cc2)C1=O (configuration not stated),11
O=C1NN(c2ccccc2)C(=O)/C1=C/c1ccc(OCc2ccccc2)cc1,-13
O=C1NC(=S)N(c2ccc(Br)cc2)C(=O)/C1=C/c1ccc(F)cc1,0
CC(/C=C/c1ccco1)=N/NC(=O)c1ccccc1Cl,-2
O=c1c(SCc2ccco2)c(SCc2ccco2)cnn1-c1ccccc1,31*
c1ccc(-c2noc3c2CN(Cc2ccco2)CC3)cc1,10
O=C(O)c1ccccc1-c1occ(C(=O)c2ccccc2)c1C(=O)O,9
CCOC(=O)C1=C(c2ccccc2)N=c2s/c(=C\c3cc([N+](=O)[O-])ccc3O)c(=O)n2C1c1cccc(OC)c1 (configuration not stated),60*
CCCCOC(=O)Nc1ccc(S(=O)(=O)Nn2cnnc2)cc1,-4
COc1cccc(C2SCCCS2)c1O,8
COc1ccccc1OCCCCCCc1c(C)n[nH]c1C,8
CCOC(=O)C1=C(C)N=c2s/c(=C\c3cc(Cl)ccc3O)c(=O)n2C1c1ccc(OCC)cc1 (configuration not stated),6
C=CCc1c(C)nc(Nc2nc(C)c3cccc(OCC)c3n2)[nH]c1=O,13
CCOc1cc(C(c2c(C)[nH][nH]c2=O)c2c(C)[nH][nH]c2=O)cc(I)c1OC,-8
CC(=O)NC1=NC(=O)/C(=C/c2cc(C)n(-c3cccc(C(=O)O)c3)c2C)S1,50*
Cc1ccc(-c2n[nH]c(=S)n2/N=C/C=C/c2ccco2)cc1,6
COc1ccc(/C=C2/C(=O)NN(c3cccc(C)c3)C2=O)cc1,5
O=C1N=c2ccccc2=C1c1sc(Nc2ccc(O)cc2)nc1O,32*
COc1ccc2c(c1)Cc1sc(NC(=O)c3ccccc3C)nc1-2,32*
